Screening data: PubChem, National Center for Advancing Translational Sciences (NCATS)
Rows were chosen to be rich in hits. Some 2.7% of all compounds tested hit in one or more screens of this group.
RXFP1 antag: antagonists of human relaxin receptor RXFP1 | activity change, negative = inhibition, % at 57.5 µM | HEK293-RXFP1, relaxin-stimulated cAMP HTRF, 30 min; hits give low values | 0.59% of 350,000 active | Q9HBX9;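 active means activity change of -60% or lower, but not beyond a set lower limit; inconclusive means change between -60% and -40%, or beyond the set limit; inactive means change above -40%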; further: on the % scale 0 is the no-effect control and ±100 the full control effect
Target sequence (Q9HBX9 whole entry, looked up): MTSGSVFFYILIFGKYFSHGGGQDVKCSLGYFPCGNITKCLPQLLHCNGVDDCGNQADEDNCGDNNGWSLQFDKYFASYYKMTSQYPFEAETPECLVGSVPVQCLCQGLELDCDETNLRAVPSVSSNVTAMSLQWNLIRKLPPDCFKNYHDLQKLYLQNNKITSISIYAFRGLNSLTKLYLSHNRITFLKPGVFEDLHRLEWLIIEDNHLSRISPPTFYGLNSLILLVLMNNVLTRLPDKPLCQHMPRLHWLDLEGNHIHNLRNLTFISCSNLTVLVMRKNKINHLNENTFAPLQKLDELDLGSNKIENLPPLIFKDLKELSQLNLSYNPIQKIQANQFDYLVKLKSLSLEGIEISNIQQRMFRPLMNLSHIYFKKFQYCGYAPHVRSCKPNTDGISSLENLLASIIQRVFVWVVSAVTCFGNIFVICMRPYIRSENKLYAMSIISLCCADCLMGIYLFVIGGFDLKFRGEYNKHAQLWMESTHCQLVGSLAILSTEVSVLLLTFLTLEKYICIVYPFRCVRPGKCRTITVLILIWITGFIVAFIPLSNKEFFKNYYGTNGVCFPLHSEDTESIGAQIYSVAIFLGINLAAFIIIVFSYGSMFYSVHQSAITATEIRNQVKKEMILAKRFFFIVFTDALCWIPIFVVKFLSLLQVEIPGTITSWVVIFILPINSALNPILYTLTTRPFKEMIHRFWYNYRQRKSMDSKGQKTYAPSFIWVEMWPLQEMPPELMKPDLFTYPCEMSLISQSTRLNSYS
ClpP mod: qHTS Assay for Activators of ClpP; purified B. subtilis ClpP, FRET peptide cleavage, 20 min; 1.9% of 340,000 active; Potency, µM (top dose mostly 57.5 µM), without a hit: top-dose activity change, negative = active; ATP-dependent Clp protease proteolytic subunit (Bacillus subtilis (strain 168)), P80244; active means well fitted falling curve with a large enough effect; inconclusive means small, poorly fitted or top-dose-only effect; inactive means no such curve, though single readings can be large or run the other way; further: potency means the concentration at half of the fitted maximal effect; the source files actives as falling curves though it sought activators and does not explain the sign; nearly all actives have a fitted effect of over 65% in size
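Buffer: 100 mM Tris/HCl pH8, 100 mM KCl, 0.05% low protease BSA, 2.5% glycerol, 0.01% Tween-20. ClpP 10 microg/mL final; 20 min RT; delta FRET normalized to ADEP and DMSO controls.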
Akt phos inh: Akt phosphorylation inhibition | activity change, % for hits at 50 µM | 0.32% of 360,000 active | Neuro2A IGF-stimulated pAkt S473 HTRF, 20 min; hits give low values; in the data active means activity change below about -80%; inconclusive means mostly about -51% to -80%; further: on the % scale 0 is the no-effect control and ±100 the full control effect
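Neuro2A cells in DMEM with 0.5% FBS, overnight at 37 deg C, given compound at single 50 µM final, then IGF (6 nM final) for 20 min at 37 deg C. Lysed; phospho-Akt Ser473 by HTRF after 24 h, 665/615 ratio.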
gsp antag: gsp mutant antagonism | gsp-mutant cells, cAMP HTRF, 30 min | Potency, µM (doses to about 76.9 µM), inactives show at the highest dose activity change, negative = inhibition, hits mostly inhibitors | 0.4% of 340,000 active | AID 624288; calls by dose curve; cell line not stated here;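 further: intracellular cAMP measured with PDE inhibitor Ro 20-1724 present during compound exposure; potency means the concentration at half of the fitted maximal effect; on the % scale 0 is the no-effect control and ±100 the full control effect; nearly all actives have a fitted effect of over 65% in size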
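HTRF cAMP measurement after 30 min RT detection following 30 min, 37C compound treatment alongside […] (added as 300 uM solution) in G418-selected cells seeded at 2000/well and grown 16–24 h.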
RXFP1 ag: agonists of human relaxin receptor RXFP1 | HEK293T-RXFP1 cAMP TR-FRET, 30 min; response scale: percent of porcine relaxin response, buffer zero | Potency, µM (doses to about 57.5 µM), for the others: at the highest dose activation, actives largely listed as activators | 0.3% of 370,000 active; active means well fitted activation curve with a large enough effect; inconclusive means small, poorly fitted or top-dose-only effect; further: potency means the concentration at half of the fitted maximal effect; on the % scale 0 is the no-effect control and ±100 the full control effect; nearly all actives have a fitted effect of over 60% in size
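HEK293 cells stably expressing RXFP1, treated 30 min at 37C with compounds plus PDE4 inhibitor Ro 20174; cAMP measured by HTRF TR-FRET. Normalized to buffer and 29 nM porcine relaxin; EC50 by Hill fit.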
gsp agonist: activates gsp, the McCune-Albright syndrome mutation. gsp mutant cells, cAMP HTRF, 30 min. AID 624287. Potency, µM (series often up to 76.9 µM), without a hit: top-dose activation (cAMP increase), usual class: activators. 0.13% of 340,000 active; active means well fitted activation curve with a large enough effect; inconclusive means small, poorly fitted or top-dose-only effect, or another doubt; inactive means no such curve, though single readings can be large or run the other way; cell line not stated here;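 further: phosphodiesterase inhibitor Ro 20-1724 added with compounds to block cAMP breakdown; potency means the concentration at half of the fitted maximal effect; nearly all actives have a fitted effect of over 60% in size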
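Cells in DMEM/10% FBS with G418 were pretreated with compounds in DMSO plus […] (300 uM stock) for 30 min at 37C. cAMP was measured by HTRF (cAMP-d2 plus anti-cAMP antibody-K) after 30 min at room temperature.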
The depositor's hits bear a star; [ ] = another dose, or the depositor's remark.

For CCOC(=O)c1cnc(-n2nc(C)cc2C)nc1NCCO the results were RXFP1 antag -8, ClpP mod inconclusive, Akt phos inh inactive, gsp antag 4%, RXFP1 ag 0% and gsp agonist -16%.
For O=C(c1cccc(NS(=O)(=O)c2ccc(F)c(F)c2)c1)N1CCN(C(c2ccccc2)c2ccccc2)CC1 the results were RXFP1 antag -24, ClpP mod 32µM*, Akt phos inh inactive, gsp antag 7%, RXFP1 ag 0% and gsp agonist 13%.
For COc1ccc(C)cc1NC(=O)c1c(C(=O)Nc2cccc(C)c2C)sc2nc(C)cc(=O)n12 the results were RXFP1 antag 3, ClpP mod 0% and RXFP1 ag 0%.
Screening CN(C)CCCNC(=O)/C=C/c1ccc2c(c1)OCO2 returned RXFP1 antag 1, ClpP mod 16µM*, Akt phos inh inactive, gsp antag 7%, RXFP1 ag 0% and gsp agonist -1%[15.4 µM].
For COc1c2ccoc2nc2c(OC)cccc12 the results were RXFP1 antag -4, ClpP mod 16µM*, Akt phos inh inactive, gsp antag 1%, RXFP1 ag 3% and gsp agonist 8%.
CN1CCN(N)CC1 was read as RXFP1 antag 11.
Screening Cc1cccc(NC(=O)CN(C)S(=O)(=O)c2ccc(Br)cc2)n1 returned RXFP1 antag 2, ClpP mod 1%, Akt phos inh inactive, gsp antag 7%, RXFP1 ag 1% and gsp agonist 1%.
O=c1c(-c2cc(-c3ccccc3)nc3c2COc2ccc(Cl)cc2-3)coc2ccccc12 was read as ClpP mod 0% and RXFP1 ag -4%.
Screening Cc1cc(OC(C)C(=O)Nc2cccc(-c3nc4ccccc4o3)c2)cc(C)c1Cl (configuration not stated) returned ClpP mod inconclusive and RXFP1 ag 0%.
For O=C(c1ccc(S(=O)(=O)N2CCCCC2)cc1)N1CCCc2ccccc21 the results were RXFP1 antag -7, ClpP mod 2%, Akt phos inh -108%*, gsp antag -3%, RXFP1 ag 0% and gsp agonist -14%.
CCOC(=O)C1(C)CCCN(C(=O)c2ccccc2F)C1 (configuration not stated) was read as ClpP mod -1% and Akt phos inh inactive.
For CCCCc1[nH]c(=O)c(C#N)c2c1CCCC2 the results were RXFP1 antag -21, ClpP mod 25µM*, Akt phos inh inactive, gsp antag 9%, RXFP1 ag 1% and gsp agonist 0%.
`Cc1ccccc1OCC(=O)N1CCC2(CC1)CC(=O)c1ccccc1O2` gave RXFP1 antag -9, ClpP mod 28µM*, Akt phos inh inactive, gsp antag -16%, RXFP1 ag 1% and gsp agonist -11%.
CCn1c(=S)[nH]c2c(c1=O)C(C)(C)Cc1ccccc1-2 was read as RXFP1 antag 14, ClpP mod 0%, Akt phos inh inactive, gsp antag 34%, RXFP1 ag 16µM* and gsp agonist 2.8µM*.
Screening COc1ccc(CCNC(=O)CCc2c(C)c3cc4c(C)coc4c(C)c3oc2=O)cc1OC returned RXFP1 antag -1, ClpP mod inconclusive and RXFP1 ag 1%.
For COc1ccc(C(=O)Nc2nc3ccccc3[nH]2)cc1 the results were RXFP1 antag -78*, Akt phos inh inactive, gsp antag -16%, RXFP1 ag 0% and gsp agonist 6%.
